Screening data: PubChem BioAssay, The Scripps Research Institute Molecular Screening Center
This is a sample that favours compounds with a hit; in the whole collection about 2.3% have one here.
CHO-K1 Ca PAM: nonselective activator or artifact in parental CHO-K1 calcium assay; actives 0.02% (n = 360,000); activation, % at 3 µM; AID 602247; ATP EC20, Fluo-8 calcium fluorescence; 0% at ATP EC20, 100% at ATP max;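 active = activation above the run cutoff, the mean activation of all test compounds plus 3 SD, cut at about 40% in these data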;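 note: peak over basal fluorescence ratio in a 140 s read after ATP addition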
CHRM1 antagonist: blocks human M1 muscarinic receptor; inhibition, % at 3 µM; CHO-K1 hM1, Fluo-8 calcium fluorescence, ACh EC80 antagonist; actives 1.3% (n = 360,000);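 active = percent inhibition above its own plate's cutoff, namely the mean of that plate's compound wells plus 3 SD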;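 note: peak over basal fluorescence ratio during 140 s after agonist addition; 0% = ACh EC80 plus DMSO and 100% = DMSO alone without agonist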
Target sequence (P11229 whole entry, looked up): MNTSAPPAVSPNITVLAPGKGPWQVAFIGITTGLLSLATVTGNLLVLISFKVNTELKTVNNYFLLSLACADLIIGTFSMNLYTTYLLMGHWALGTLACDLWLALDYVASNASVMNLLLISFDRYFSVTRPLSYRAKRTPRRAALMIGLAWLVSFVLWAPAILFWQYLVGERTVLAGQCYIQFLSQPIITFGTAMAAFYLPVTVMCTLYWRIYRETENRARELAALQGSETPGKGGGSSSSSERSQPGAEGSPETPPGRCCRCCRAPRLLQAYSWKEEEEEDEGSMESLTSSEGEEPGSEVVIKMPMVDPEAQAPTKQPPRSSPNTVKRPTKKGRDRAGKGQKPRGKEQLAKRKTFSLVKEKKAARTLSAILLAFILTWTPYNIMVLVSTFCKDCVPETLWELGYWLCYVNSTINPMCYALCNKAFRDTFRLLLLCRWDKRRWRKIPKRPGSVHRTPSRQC
M1 ag: agonists of human M1 muscarinic receptor | P11229 | CHO-K1 hM1, Fluo-8 calcium fluorescence, agonist mode; 0% DMSO, 100% acetylcholine EC100 | activation, % at 3 µM | actives 0.33% (n = 360,000) | AID 588814;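 active = activation above the run's mean compound activation plus 3 SD, cut at about 16% in these data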;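 note: peak over basal fluorescence ratio within a 140 s kinetic read after compound addition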
CHO-K1 Ca antag: counter-screen for M1 antagonists: effect in parental CHO-K1 cells; actives 0.6% (n = 360,000); inhibition, % at 3 µM; ATP-induced calcium, Fluo-8 fluorescence;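 active = inhibition above a per-plate cutoff, the plate's mean sample inhibition plus 3 SD, cut at about 24% in these data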;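 note: 0% = DMSO plus EC80 ATP and 100% = DMSO alone without ATP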
M1 PAM: positive allosteric modulators of human M1 muscarinic receptor | P11229 | CHO-K1 hM1, Fluo-8 calcium fluorescence, ACh EC20; 0% = ACh EC20, 100% = maximal ACh | activation, % at 3 µM | actives 0.088% (n = 360,000) | AID 588819; in the data active = activation above about 19%, passing the limit was not always enough
CHO-K1 Ca ag: M1 agonist counterscreen hit in parental CHO-K1 cells; actives 0.48% (n = 360,000); Fluo-8 calcium fluorescence; scaled to maximal ATP response, vehicle zero; activation, % at 3 µM; in the data active = activation above about 15%;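 note: untransfected CHO-K1 host cells lacking M1 receptor as counterscreen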
Active calls of the source: *.

`COc1cc(C(=O)NCC(c2cccs2)N2CCOCC2)ccc1OCc1ccccc1` (configuration not stated) gave CHO-K1 Ca PAM -12, CHRM1 antagonist 3, M1 ag -1, CHO-K1 Ca antag 27*, M1 PAM 4 and CHO-K1 Ca ag 1.
For COC(=O)[C@H](Cc1c[nH]c2ccccc12)NC(=O)CCCc1c[nH]c2ccccc12 the results were CHO-K1 Ca PAM 12, CHRM1 antagonist 0, M1 ag 2, CHO-K1 Ca antag 3, M1 PAM 2 and CHO-K1 Ca ag 16*.
C(=N\Nc1nc(-c2ccccc2)cs1)/c1ccncc1 was read as CHO-K1 Ca PAM 22, CHRM1 antagonist -6, M1 ag -12, CHO-K1 Ca antag -9, M1 PAM 9 and CHO-K1 Ca ag 1.
Cc1cccc(OCC(=O)Nc2ccc3c(c2)nc(CCN2CCCCC2)n3C)c1 was read as CHO-K1 Ca PAM -3, CHRM1 antagonist 11, M1 ag -6, CHO-K1 Ca antag 1, M1 PAM -9 and CHO-K1 Ca ag 1.
O=C(c1cccc(C(F)(F)F)c1)C1CCCN(Cc2cccc(OCCO)c2)C1 (configuration not stated) was read as CHO-K1 Ca PAM -2, CHRM1 antagonist 39*, M1 ag -11, CHO-K1 Ca antag 9, M1 PAM -31 and CHO-K1 Ca ag 4.
Screening CCc1nc2ccc(C(=O)NCCOc3ccc(OC)cc3)cn2c1N(C)Cc1ccc(OC)cc1 returned CHO-K1 Ca PAM 6, CHRM1 antagonist 30*, M1 ag -6, CHO-K1 Ca antag 7, M1 PAM -20 and CHO-K1 Ca ag 4.
For CCC(C)NC(=O)C1CC(=O)N(CCc2ccc(F)cc2)C1 (configuration not stated) the results were CHO-K1 Ca PAM -21, CHRM1 antagonist 2, M1 ag 0, CHO-K1 Ca antag 12, M1 PAM 3 and CHO-K1 Ca ag 0.
O=C(O)CC(c1ccc(Cl)cc1)N1Cc2ccccc2C1=O (configuration not stated) was read as CHO-K1 Ca PAM -5, CHRM1 antagonist 6, M1 ag -2, CHO-K1 Ca antag 1, M1 PAM 1 and CHO-K1 Ca ag 0.
For CCNCC(=O)N1c2ccccc2CCc2ccc(NC(=O)OC(C)C)cc21 the results were CHO-K1 Ca PAM 20, CHRM1 antagonist -18, M1 ag -8, CHO-K1 Ca antag -12, M1 PAM 9 and CHO-K1 Ca ag 2.
For O=C1/C(=C/c2ccc(O)c(O)c2)SC(=S)N1Nc1ccccc1 the results were CHO-K1 Ca PAM -3, CHRM1 antagonist 15, M1 ag 13, CHO-K1 Ca antag 18, M1 PAM -3 and CHO-K1 Ca ag 11.
O=C(Nc1ccc(OCC(F)(F)C(F)F)c(C(F)(F)F)c1)c1ccc(Cl)cc1 was read as CHO-K1 Ca PAM -1, CHRM1 antagonist 36*, M1 ag 1, CHO-K1 Ca antag 5, M1 PAM -23 and CHO-K1 Ca ag 4.
COC(=O)c1cccc(NC(=O)Nc2ccc(Cl)cc2Cl)c1 was read as CHO-K1 Ca PAM -26, CHRM1 antagonist -2, M1 ag 0, CHO-K1 Ca antag 28*, M1 PAM 1 and CHO-K1 Ca ag 0.
For CC(CCc1ccccc1)NC(=O)c1ccccc1Cl (configuration not stated) the results were CHO-K1 Ca PAM 17, CHRM1 antagonist -11, M1 ag -1, CHO-K1 Ca antag -8, M1 PAM 8 and CHO-K1 Ca ag 1.
CCNC(=O)C1CCCN(C(=O)c2ccc(N(C)C)cc2)CC1 (configuration not stated) was read as CHO-K1 Ca PAM 18, CHRM1 antagonist -11, M1 ag 0, CHO-K1 Ca antag -16, M1 PAM 2 and CHO-K1 Ca ag 1.
Screening CCOC(=O)Nc1nc(-c2ccc(Cl)cc2Cl)cs1 returned CHO-K1 Ca PAM 18, CHRM1 antagonist 5, M1 ag -7, CHO-K1 Ca antag -5, M1 PAM -7 and CHO-K1 Ca ag 0.
CCCCn1c(=O)nc2n(-c3ccc(C)cc3)c3ccccc3cc-2c1=O was read as CHO-K1 Ca PAM 11, CHRM1 antagonist 3, M1 ag -4, CHO-K1 Ca antag -4, M1 PAM -2 and CHO-K1 Ca ag 0.
Screening COC(=O)c1cccnc1-n1c(=O)c2cccnc2n(Cc2ccc([N+](=O)[O-])cc2)c1=O returned CHO-K1 Ca PAM -18, CHRM1 antagonist -9, M1 ag 18*, CHO-K1 Ca antag 7, M1 PAM 4 and CHO-K1 Ca ag 1.
